Data on 21 compounds can be found in article PMC4336329 (PLoS ONE, 2015).

SMILES strings stand for the structures. Among all 310,000 compounds or so, about 14,000 (4.5%) showed an effect of 50% or more. The effect is printed as a negative number. The entries come from a sample that favours strong results as a whole.
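Note: peak tail current of the secondary pulse compared with the same well before compound.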

human ether-à-go-go-related gene (hERG) potassium channel, sequence (Q12809 whole entry, looked up): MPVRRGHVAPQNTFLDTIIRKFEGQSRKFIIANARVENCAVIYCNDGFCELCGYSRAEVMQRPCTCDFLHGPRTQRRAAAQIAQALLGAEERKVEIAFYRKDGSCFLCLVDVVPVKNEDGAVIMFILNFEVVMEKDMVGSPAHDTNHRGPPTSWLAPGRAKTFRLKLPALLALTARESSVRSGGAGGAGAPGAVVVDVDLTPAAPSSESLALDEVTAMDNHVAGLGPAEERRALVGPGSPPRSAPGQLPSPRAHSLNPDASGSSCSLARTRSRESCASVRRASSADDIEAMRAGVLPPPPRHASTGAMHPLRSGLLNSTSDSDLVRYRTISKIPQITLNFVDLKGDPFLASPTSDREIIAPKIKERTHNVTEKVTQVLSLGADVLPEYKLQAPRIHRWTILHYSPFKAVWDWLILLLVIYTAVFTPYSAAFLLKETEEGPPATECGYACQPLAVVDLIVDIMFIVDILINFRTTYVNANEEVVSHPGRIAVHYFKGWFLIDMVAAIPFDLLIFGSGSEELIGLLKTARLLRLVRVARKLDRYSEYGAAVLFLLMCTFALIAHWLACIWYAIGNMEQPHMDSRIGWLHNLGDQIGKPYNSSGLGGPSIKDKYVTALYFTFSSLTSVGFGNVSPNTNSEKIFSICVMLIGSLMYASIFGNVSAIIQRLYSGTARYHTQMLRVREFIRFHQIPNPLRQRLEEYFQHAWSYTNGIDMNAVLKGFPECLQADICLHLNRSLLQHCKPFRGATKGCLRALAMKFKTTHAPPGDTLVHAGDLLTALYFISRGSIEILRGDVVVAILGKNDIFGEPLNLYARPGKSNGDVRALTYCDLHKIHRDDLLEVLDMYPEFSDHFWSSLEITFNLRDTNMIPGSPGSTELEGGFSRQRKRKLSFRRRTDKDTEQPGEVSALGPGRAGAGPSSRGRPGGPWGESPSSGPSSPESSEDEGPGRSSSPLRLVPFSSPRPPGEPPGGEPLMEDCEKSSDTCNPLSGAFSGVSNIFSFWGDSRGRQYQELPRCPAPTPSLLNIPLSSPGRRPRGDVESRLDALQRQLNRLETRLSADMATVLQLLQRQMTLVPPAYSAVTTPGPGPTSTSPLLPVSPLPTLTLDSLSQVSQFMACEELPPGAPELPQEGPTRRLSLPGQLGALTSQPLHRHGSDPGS

This assay concerns the target human ether-à-go-go-related gene (hERG) potassium channel (human, UniProt Q12809). Nature of the assay: primary screen, population patch clamp on CHO cells stably expressing hERG; higher = less effect of the substance.
As to `O=C(Nc1cccnc1)c1ccc(C(=O)Nc2cccnc2)cc1`, the “hERG current change (%, negative = inhibition) at 10uM” value is listed as 29.7%. Under `COc1ccc2c(CC(=O)Nc3cccc(S(=O)(=O)N4CCOCC4)c3)coc2c1` stands -32.4%; under `Cc1ccc(S(=O)(=O)Nc2cc3c(cc2N2CCOCC2)n(C)c(=O)c(=O)n3C)cc1`, -9.6%. As to `Cc1nn(C(C)C)c(C)c1[C@@H]1C[C@H]2CN(Cc3cccc(Cl)c3)C(=O)[C@]23CCCN13`, the “hERG current change (%, negative = inhibition) at 10uM” value was -29.2%. With `CCCCC(O)(CCCC)C(=O)N/N=C(\C)c1ccc(Cl)cc1`, the “hERG current change (%, negative = inhibition) at 10uM” value is reported as -66.9%. Then `CN(Cc1c(C(=O)N2CCc3ccccc3C2)nc2ccc(Cl)cn12)C(C1CC1)C1CC1`, with -45.9%; and `COc1ccccc1OCCNC(=O)c1ccc2c(c1)CCC2`, with -5.96%. As for `COc1ccccc1NC(=O)CC(c1ccc(OC(C)C)cc1)c1ccccc1OC` (stereo not drawn), the “hERG current change (%, negative = inhibition) at 10uM” value is listed as -1.62%. As for `O=C(NN=C1CCCC1)c1cccc(O)c1`, the “hERG current change (%, negative = inhibition) at 10uM” value was 8.96%. Under `CS(=O)(=O)c1ccc(C(=O)CN2C(=O)NC3(CCCc4ccccc43)C2=O)cc1` (stereo not drawn) stands -51.5%; under `O=C(CC1N=C2c3ccccc3N=C(SCc3ccc(F)cc3)N2C1=O)NCc1ccco1` (stereo not drawn), -73.9%; under `O=C(C1CCN(C2CCN(Cc3ccc4cc(F)ccc4n3)CC2)CC1)N1CCCC1`, -77.3%.

As to `CCCCOc1ccccc1C(=O)NNC(=S)NC(=O)c1ccccc1[N+](=O)[O-]`, the “hERG current change (%, negative = inhibition) at 10uM” value was 3.48%. Regarding `O=C(C1CCN(c2nnc(-n3cccc3)s2)CC1)N1CCCCC1`, the “hERG current change (%, negative = inhibition) at 10uM” value is listed as -6.55%. On to `Cc1ccc(N2CCN(CCCN3C(=O)C4CCCN4C3=O)CC2)cc1.Cl` (stereo not drawn), for which the “hERG current change (%, negative = inhibition) at 10uM” value was -7.45%. Then `COc1cccc(NC(=O)CSc2nnc3c(n2)[nH]c2ccc(C)cc23)c1`, with 8.36%; and `Cc1cccc(N(CC(=O)NC2CCCCC2)C(=O)c2ccc(C)s2)c1`, with -24.7%.

As for `C=CCc1ccc(OCc2ccc(C(=O)OC)o2)c(OC)c1`, the “hERG current change (%, negative = inhibition) at 10uM” value is recorded as -12.1%. Under `CCN(CC)CCn1c2c(c(SCC(=O)Nc3ccc4c(c3)OCCO4)nc1=O)CCCC2` stands -20.4%; under `Cn1c(=O)c2c(nc(N3CCc4ccccc4C3)n2C)n(C)c1=O`, 7.62%. For the compound `Cc1nc(C)c(C(=O)Nc2cccc(C)c2C)o1`, the “hERG current change (%, negative = inhibition) at 10uM” value is listed as -0.939%.
